Compound activity deposited in PubChem by National Center for Advancing Translational Sciences (NCATS).
ELG1 genotox – inducers of genotoxicity in HEK293T ELG1-luciferase cells. actives 1.3% (n = 330,000). AID 504466. Potency, µM (titrated, usually from 46 µM), hits mostly activators. HEK293T ELG1-luciferase reporter, luminescence, 16 h; also: nearly all actives have a fitted effect of over 60% in size
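DMSO vehicle served as control against compound-treated ELG1-luciferase HEK293T cells; exposure lasted 16 hr at 37 °C and 5% CO2, followed by ONE-Glo luminescence detection after 30 min.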
NPC1 promoter act – activates the NPC1 promoter | Huh7 NPC1 promoter luciferase reporter, 24 h | Potency, µM (doses to about 9.22 µM), hits mostly activators | actives 2.4% (n = 320,000) | AID 485313; also: nearly all actives have a fitted effect of over 60% in size
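Huh7 cells stably carrying NPC1 promoter–luciferase, plated in Opti-MEM with 10% FBS for 2 h, were exposed to compound in DMSO for 24 h at 37 °C; luciferase reagent was added for 10 min and luminescence read.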
SMN2 splice enh – SMN2 splice variant enhancement | HEK293 SMN2-luciferase splicing reporter, luminescence, 30-36 h | Potency, µM (series often up to 46.1 µM), most hits filed as activators | actives 2.8% (n = 210,000) | AID 1458; also: nearly all actives have a fitted effect of over 55% in size
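HEK293 cells carry an SMN2 minigene-luciferase reporter in which exon 7 inclusion puts luciferase in frame. Cells were seeded at 2000 cells/well, attached for 10-12 hours, then exposed to compounds for 30-36 hours at 37C before ONE-Glo luminescence.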
Rab9 promoter act – activates the Rab9 promoter. Huh7 Rab9 promoter-luciferase reporter, luminescence, 24 h. Potency, µM (highest dose often 9.22 µM), hits mostly activators. actives 2.8% (n = 320,000). AID 485297; also: nearly all actives have a fitted effect of over 60% in size
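Promoter activation is measured as luciferase luminescence in Huh7 cells stably transfected with a Rab9 promoter–luciferase construct, following 24 h compound exposure at 37 °C and 10 min reagent incubation at ambient temperature.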
FLuc counter – inhibits or activates purified firefly luciferase, miR-21 counter-screen; actives 6.9% (n = 360,000); purified FLuc, Km substrates, luminescence inhibition; P08659; Potency, µM (titrated, usually from 57.5 µM), usual class: inhibitors; also: nearly all actives have a fitted effect of over 55% in size
Target sequence (P08659 whole entry, looked up): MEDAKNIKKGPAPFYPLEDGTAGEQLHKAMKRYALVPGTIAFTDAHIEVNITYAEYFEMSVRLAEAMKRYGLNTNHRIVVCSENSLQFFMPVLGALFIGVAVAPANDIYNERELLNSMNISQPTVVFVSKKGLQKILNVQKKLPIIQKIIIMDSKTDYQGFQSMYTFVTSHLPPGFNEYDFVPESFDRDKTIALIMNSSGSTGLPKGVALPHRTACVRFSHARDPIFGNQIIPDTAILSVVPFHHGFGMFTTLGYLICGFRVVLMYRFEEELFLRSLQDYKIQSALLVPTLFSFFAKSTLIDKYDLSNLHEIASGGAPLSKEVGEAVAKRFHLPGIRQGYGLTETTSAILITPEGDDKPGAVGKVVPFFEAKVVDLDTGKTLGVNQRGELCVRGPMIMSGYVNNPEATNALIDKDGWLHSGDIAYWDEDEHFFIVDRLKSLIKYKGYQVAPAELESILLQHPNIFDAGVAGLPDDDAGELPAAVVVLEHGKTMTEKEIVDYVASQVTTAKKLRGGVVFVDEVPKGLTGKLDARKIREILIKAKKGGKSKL
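Biochemical qHTS of compounds, final roughly 60 µM downward over six points, against 10 nM purified firefly luciferase using Km concentrations of substrates (10 uM D-luciferin, 10 uM ATP) in Tris acetate pH 7.5 buffer; luminescence output.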
Numbers stand for hits; [ ] = another dose, or the depositor's remark. An excerpt weighted towards active compounds, which were near 7.5% of everything screened. Calls follow the shape of the dose curve; as a rule, active = well fitted curve in the direction sought with a large enough effect; inconclusive = small, poorly fitted or top-dose-only effect, or another doubt; inactive = no such curve, though single readings can be large; an effect the other way counts as inactive or inconclusive.

For COc1ccccc1NC(=O)COc1ccc(CO)cc1Cl the results were ELG1 genotox 14.6µM, NPC1 promoter act inconclusive, SMN2 splice enh inactive, Rab9 promoter act inconclusive and FLuc counter 6.75µM.
For Cc1cc(C(=O)COC(=O)c2ccc(Br)o2)c(C)n1Cc1ccco1 the results were ELG1 genotox inconclusive, NPC1 promoter act inactive, SMN2 splice enh inactive, Rab9 promoter act 3.2µM and FLuc counter 2.7µM.
Cc1cc(C(=O)COC(=O)C2=NNC(=O)CC2)c(C)n1-c1ccccc1 was read as ELG1 genotox inactive, NPC1 promoter act inactive, SMN2 splice enh inactive, Rab9 promoter act inactive and FLuc counter 1.9µM.
Screening COc1ccc(-c2cc(=O)n3[nH]cnc3n2)cc1 returned FLuc counter 15µM.
Screening CCCNC(=O)[C@H]1N2C(=O)c3c(ccc(OC)c3OC)C2SC1(C)C (some centres not stated) returned ELG1 genotox inactive, NPC1 promoter act inactive, Rab9 promoter act inactive and FLuc counter inactive.
Screening Cc1ccnc(N/N=C/c2ccccc2)n1 returned ELG1 genotox inconclusive, NPC1 promoter act 2.51µM, SMN2 splice enh 12.6µM, Rab9 promoter act 1.26µM and FLuc counter 7.57µM.
For COc1ccc(/C(C)=N/Nc2ccc(F)cc2F)c(O)c1 the results were ELG1 genotox inconclusive, NPC1 promoter act inactive, SMN2 splice enh inconclusive, Rab9 promoter act inconclusive and FLuc counter 11µM.
Screening COc1ccc(-c2nc(-c3ccccc3)oc2Nc2c(C)cccc2C)cc1 returned SMN2 splice enh inactive.
Screening CCCc1cc(=O)oc2cc(OCC(=O)N3CCN(C(=O)C4COc5ccccc5O4)CC3)ccc12 (configuration not stated) returned ELG1 genotox inactive, NPC1 promoter act inactive, Rab9 promoter act inactive and FLuc counter inactive.
Nc1c(NCc2ccccc2F)c(=O)[nH]c(=O)n1Cc1ccccc1 was read as ELG1 genotox inactive, NPC1 promoter act inactive, SMN2 splice enh inactive, Rab9 promoter act inactive and FLuc counter 21µM.
Screening CCOC(=O)c1c(C)oc2c1cc(O)c1ccccc12 returned ELG1 genotox inconclusive, NPC1 promoter act inconclusive, SMN2 splice enh inactive, Rab9 promoter act inactive and FLuc counter 2.4µM.
`N#Cc1c(-n2ncnc2-c2cccc(Cl)c2)sc2c1CCCCC2` gave SMN2 splice enh inactive and FLuc counter 1.5µM.
Cc1ccc(S(=O)(=O)N(C)C)cc1NC(=O)COC(=O)C1=COCCO1 was read as ELG1 genotox inactive, NPC1 promoter act inactive, Rab9 promoter act inactive and FLuc counter inactive.
Screening COc1ccc(/C=C2\SC(=S)N(C(C)C(=O)NC3C=CS(=O)(=O)C3)C2=O)cc1 (configuration not stated) returned ELG1 genotox inactive, NPC1 promoter act inactive, Rab9 promoter act inactive and FLuc counter 16.9µM.
CCOc1ccc(OCc2ccc(C(=O)Nc3cc(OC)c(OC)c(OC)c3)o2)cc1 was read as SMN2 splice enh inactive and FLuc counter inactive.
`COc1ccc(NC(=O)CSc2nc3ccc(OC)cc3[nH]2)cc1` gave ELG1 genotox inactive, NPC1 promoter act inactive, Rab9 promoter act inactive and FLuc counter inconclusive.
NC1=NN=C(c2ccc3c(c2)OCCO3)CS1 was read as ELG1 genotox inactive, NPC1 promoter act 1µM, SMN2 splice enh 2.51µM, Rab9 promoter act 0.562µM and FLuc counter 5.36µM.
O=C(CCN1C(=O)/C(=C\c2ccco2)SC1=S)Nc1ccc(C(=O)O)c(O)c1 was read as ELG1 genotox inactive[9.26 µM], NPC1 promoter act inactive, Rab9 promoter act inactive and FLuc counter 11µM.
Screening COc1ccc2nc(NC(=O)C3COc4ccccc4O3)sc2c1 (configuration not stated) returned ELG1 genotox inconclusive, NPC1 promoter act 1.6µM, SMN2 splice enh 13µM, Rab9 promoter act 3.2µM and FLuc counter 3µM.
For CC(=O)N1C(=O)/C(=C2\SC(=S)N(NS(=O)(=O)c3ccc(C)cc3)C2=O)c2ccccc21 the results were ELG1 genotox inactive, NPC1 promoter act inactive, Rab9 promoter act inactive and FLuc counter inconclusive.
O=C(Nc1nc(-c2ccc3c(c2)OCO3)cs1)C1CC1 was read as ELG1 genotox 16.4µM, NPC1 promoter act inconclusive, SMN2 splice enh 11.2µM, Rab9 promoter act 3.55µM and FLuc counter 12µM.
For O=C(Nc1cccc(NC(=O)c2ccc(-c3cccc(Br)c3)o2)c1)c1ccco1 the results were ELG1 genotox inactive, NPC1 promoter act inactive, SMN2 splice enh inactive, Rab9 promoter act inactive and FLuc counter inconclusive.
S=C(Nc1ccc(Cl)cc1)c1nc2ccccc2s1 was read as ELG1 genotox inactive, NPC1 promoter act 4µM, SMN2 splice enh inconclusive, Rab9 promoter act 3.5µM and FLuc counter 6.7µM.
CN(C)c1ccc(N=Cc2nc(-c3ccccc3)oc2OC(=O)c2ccccc2)cc1 was read as ELG1 genotox inconclusive, NPC1 promoter act inconclusive, SMN2 splice enh 11µM, Rab9 promoter act inconclusive and FLuc counter inconclusive.
`NS(=O)(=O)c1cccc(NC(=O)COC(=O)CSCc2ccccc2)c1` gave ELG1 genotox inactive.
For Cn1cnc2cc(NC(=O)c3ccco3)ccc21 the results were ELG1 genotox 7.3µM, NPC1 promoter act 2.8µM, SMN2 splice enh 7.1µM, Rab9 promoter act inconclusive and FLuc counter 19µM.
`Clc1ccc2oc(-c3cccnc3)nc2c1` gave ELG1 genotox inactive, NPC1 promoter act inconclusive, SMN2 splice enh inactive, Rab9 promoter act inconclusive and FLuc counter 15µM.
For CC(=O)N1CCc2c(sc3c2c(=O)n(CCc2ccccc2)c(=O)n3Cc2ccccc2C)C1 the results were SMN2 splice enh inactive and FLuc counter inactive.
Screening O=C(C1CC(c2ccccc2O)=NO1)N1CCCCC1 (configuration not stated) returned ELG1 genotox 13µM, NPC1 promoter act inconclusive, SMN2 splice enh 0.159µM, Rab9 promoter act 4.47µM and FLuc counter 15.1µM.
Screening CCSc1nnc(NC(=O)CSc2nc(C)cc(C)n2)s1 returned ELG1 genotox inactive, NPC1 promoter act inactive, SMN2 splice enh inactive, Rab9 promoter act inactive and FLuc counter inactive.
For O=C(CCCn1cc([N+](=O)[O-])cn1)Nc1cccnc1 the results were ELG1 genotox inactive, NPC1 promoter act inactive, Rab9 promoter act inactive and FLuc counter inactive.
`O=C(OCc1nc2ccccc2s1)c1ccc(Br)s1` gave ELG1 genotox inactive, NPC1 promoter act inactive, SMN2 splice enh inactive, Rab9 promoter act inactive and FLuc counter 19µM.
Screening CC(C)(C)C(=O)NCCN1CCN(C(=O)C(C)(C)C)CC1 returned ELG1 genotox inactive, NPC1 promoter act inactive, SMN2 splice enh inactive, Rab9 promoter act inactive and FLuc counter inactive.
For COc1ccccc1OCc1ccc(C(=O)Nc2ccccc2F)cc1 the results were ELG1 genotox inactive, NPC1 promoter act inconclusive, Rab9 promoter act inconclusive and FLuc counter inactive.
`Cc1ccc(C(=O)NCc2ccco2)c(C)c1` gave ELG1 genotox inactive, NPC1 promoter act inactive, Rab9 promoter act inactive and FLuc counter inactive.
